GLS inh: inhibitors of human glutaminase (GLS) | O94925 | GLS enzymatic activity, qHTS titration | Potency, µM (doses to about 45.5 µM), inactives show top-dose activity change, negative = inhibition, usual class: inhibitors | 410,000 tested, 0.21% active | AID 624170; also: % is scaled to controls: 0 for no effect and ±100 for the full control effect
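Two-point fluorescence kinetic (t0, 30 min RT) for hKGA; glutamate detected via glutamate oxidase–HRP–Amplex Red. Substrate: 1 mM L-glutamine solution; buffer 45 mM KH2PO4, pH 8.2.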
L3MBTL1 inh: L3MBTL1 (human) inhibition; 230,000 tested, 0.66% active; AlphaScreen L3MBTL1–H3K9me1 peptide binding; Potency, µM (top dose mostly 57.1 µM), inactives show at the top dose activity, negative = inhibition, actives largely listed as inhibitors; also: % is scaled to controls: 0 for no effect and ±100 for the full control effect; nearly all actives have a fitted effect of over 60% in size
Target sequence (Q9Y468 whole entry, looked up): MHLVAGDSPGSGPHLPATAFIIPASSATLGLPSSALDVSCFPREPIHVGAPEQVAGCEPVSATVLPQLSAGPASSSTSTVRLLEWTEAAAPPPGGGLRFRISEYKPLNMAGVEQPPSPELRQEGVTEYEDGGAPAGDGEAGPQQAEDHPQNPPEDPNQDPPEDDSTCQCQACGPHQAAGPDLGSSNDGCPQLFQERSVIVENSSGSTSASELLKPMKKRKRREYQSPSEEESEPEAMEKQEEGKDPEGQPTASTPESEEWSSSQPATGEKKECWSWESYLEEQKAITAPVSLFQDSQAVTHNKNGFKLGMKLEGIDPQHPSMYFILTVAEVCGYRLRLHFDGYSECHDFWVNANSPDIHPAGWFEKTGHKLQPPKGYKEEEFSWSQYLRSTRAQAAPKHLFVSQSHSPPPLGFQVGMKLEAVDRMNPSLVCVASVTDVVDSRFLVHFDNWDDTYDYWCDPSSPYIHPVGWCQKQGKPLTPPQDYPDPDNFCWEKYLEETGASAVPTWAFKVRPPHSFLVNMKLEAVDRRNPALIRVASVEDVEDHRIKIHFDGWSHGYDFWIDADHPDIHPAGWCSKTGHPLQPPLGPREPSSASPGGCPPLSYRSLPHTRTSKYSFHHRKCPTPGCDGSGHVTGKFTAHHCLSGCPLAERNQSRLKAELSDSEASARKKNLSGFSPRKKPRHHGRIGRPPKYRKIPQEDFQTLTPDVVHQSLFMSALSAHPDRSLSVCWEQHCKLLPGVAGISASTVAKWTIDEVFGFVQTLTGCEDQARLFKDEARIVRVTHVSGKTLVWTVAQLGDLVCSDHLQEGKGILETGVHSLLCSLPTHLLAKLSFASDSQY
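Displacement of a biotinylated histone H3(1-15) peptide monomethylated at Lys9 (75 nM) from L3MBTL1 (50 nM) was measured by AlphaScreen after a 30 min room-temperature compound incubation; cefsulodin titration served as intraplate control.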
HP1b binding inh: inhibitors of HP1-beta chromodomain binding to methylated histone tails | AlphaScreen HP1-beta / biotin-H3K9me3 peptide binding | Potency, µM (top dose mostly 114 µM), for inactives: at the top dose activity change, negative = inhibition, most hits filed as inhibitors | 390,000 tested, 0.56% active | AID 540317; also: nearly all actives have a fitted effect of over 70% in size
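AlphaScreen: HP1-beta (50 nM) preformed 30 min with biotin-H3(1-18)K9me3 peptide (50 nM) in PBS pH 7.4, 0.01% Tween-20. Compound added for 30 min at RT, then streptavidin donor/nickel chelate acceptor beads (10 ug/mL) for 30 min.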
JMJD2A Tudor: inhibitors of human JMJD2A Tudor domain; Potency, µM (series often up to 114 µM), without a hit: at the top dose activity change, negative = inhibition, hits mostly inhibitors; AID 504339; 390,000 tested, 4.4% active; AlphaScreen JMJD2A-Tudor / H3K4me3 peptide binding; O75164; also: % is scaled to controls: 0 for no effect and ±100 for the full control effect; nearly all actives have a fitted effect of over 50% in size
BAZ2B inh: blocks human BAZ2B; AlphaScreen BAZ2B-H3K14Ac peptide displacement; 360,000 tested, 4.4% active; Potency, µM (doses to about 114 µM), inactives show at the highest dose activity change, negative = inhibition, hits mostly inhibitors; Q9UIF8; also: % is scaled to controls: 0 for no effect and ±100 for the full control effect; nearly all actives have a fitted effect of over 60% in size
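AlphaScreen displacement: compounds (up to 110uM) incubated 30 min at room temperature with a preformed 50 nM BAZ2B/50 nM biotinylated H3K14Ac peptide complex in PBS pH 7.4 with Tween-20. Donor and acceptor beads at 10 ug/mL final added, 20 min light-protected before reading.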
G9a block: blocks human histone lysine methyltransferase G9a. Q96KQ7. G9a H3K9 monomethylation, AlphaScreen, 2 h. Potency, µM (titrated, usually from 102 µM), for inactives: at the top dose activity, negative = inhibition, hits mostly inhibitors. 350,000 tested, 8.8% active. AID 504332; also: % is scaled to controls: 0 for no effect and ±100 for the full control effect; nearly all actives have a fitted effect of over 75% in size
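Using a bead-based AlphaScreen, monomethylated H3K9 product from 2 h room-temperature reactions (G9a 20 nM, peptide 500 nM, SAM 20 uM) was detected with 0.5 ug/mL rabbit anti-H3K9me1 antibody.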
* hit, by the source's call; [ ] = remark or other dose. The list is not random: actives were taken first. Their share in the collection is about 10%. Calls follow the shape of the dose curve; as a rule, active = well fitted curve in the direction sought with a large enough effect; inconclusive = small, poorly fitted or top-dose-only effect, or another doubt; inactive = no such curve, though single readings can be large; an effect the other way counts as inactive or inconclusive. Potency is read from the fitted curve at half-maximal effect.

CCN(CC)c1ccc(NC(=O)c2ccccc2OCC(=O)OC)cc1 was read as GLS inh 34%, L3MBTL1 inh -23%, HP1b binding inh inconclusive, JMJD2A Tudor 20µM* and BAZ2B inh 32µM*.
For COc1ccc(/C=N/NC2=NCCCCC2)cc1 the results were GLS inh -2%, HP1b binding inh 45%, JMJD2A Tudor -13%, BAZ2B inh -3% and G9a block 28µM*.
`CCOc1ccc(-c2cc(NC(=O)Nc3ccccc3Cl)c(C(=O)OC)s2)cc1` gave GLS inh -5%, HP1b binding inh 44%, JMJD2A Tudor 0%, BAZ2B inh 1% and G9a block 2%[59 µM].
`O=C(Cc1ccccc1F)Nc1cc(S(=O)(=O)N2CCCC2)ccc1Cl` gave GLS inh 4%, L3MBTL1 inh 1%, HP1b binding inh 22%, JMJD2A Tudor -5%, BAZ2B inh -6% and G9a block 27%[59 µM].
`COc1ccc(CNCCNC(=O)c2cccs2)c(OC)c1OC` gave GLS inh -4%, L3MBTL1 inh 3%, HP1b binding inh -22%, JMJD2A Tudor 22µM*, BAZ2B inh 56µM* and G9a block 14µM*.
For CC(C)c1ccc(/C=N/Nc2ccc(C(=O)O)cc2)cc1 the results were GLS inh 14%, L3MBTL1 inh -11%, HP1b binding inh 25%, JMJD2A Tudor -25%, BAZ2B inh inconclusive and G9a block 10µM*.
Screening NC(=O)c1cc([N+](=O)[O-])ccc1N1CCN(Cc2ccccc2)CC1 returned GLS inh -1%, L3MBTL1 inh -3%, HP1b binding inh 16%, JMJD2A Tudor -9% and BAZ2B inh -8%.
Screening CCc1ccccc1N1C(=O)c2cccc3c(N4CCOCC4)c([N+](=O)[O-])cc(c23)C1=O returned GLS inh -5%, L3MBTL1 inh -26%, HP1b binding inh -38%, JMJD2A Tudor inconclusive, BAZ2B inh inconclusive and G9a block 16µM*.
Screening S=c1c2c(nc3nc[nH]n13)CCC2 returned GLS inh 18%, L3MBTL1 inh 5%, HP1b binding inh 26%, JMJD2A Tudor 6.3µM* and BAZ2B inh 45µM*.
`CCCNC(=O)OC[C@H]1O[C@H](CCO/N=C(\C)CCN2CCc3nc(-c4ccccc4)c(-c4ccccc4)cc3C2)C=C[C@@H]1Oc1ccc(OC)cc1` gave L3MBTL1 inh -1%, BAZ2B inh -35% and G9a block inconclusive.
Cc1ccc(C)c(NC(=O)CC2NCCNC2=O)c1 (stereo unspecified) was read as GLS inh -2%, HP1b binding inh 6%, JMJD2A Tudor -18%, BAZ2B inh -16% and G9a block -1%[59 µM].
Screening OC[C@H]1O[C@@H](n2cnc3c(N[C@H]4C[C@H]5CC[C@@H]4C5)ncnc32)[C@H](O)[C@@H]1O returned G9a block 35%[59 µM].
O=C1c2ccccc2C(=O)N1c1ncccc1O was read as JMJD2A Tudor -19%.
`Cc1cc(Cl)ccc1OCc1n[nH]c(=S)n1C1CCCCC1` gave GLS inh inconclusive, L3MBTL1 inh -7%, HP1b binding inh -10%, JMJD2A Tudor -34%[57.1 µM], BAZ2B inh inconclusive and G9a block inconclusive.
For CC1=NN(c2ccc(C)cc2)C(=O)/C1=C/c1ccc(-c2cc([N+](=O)[O-])ccc2O)o1 the results were GLS inh -11%, L3MBTL1 inh 32µM*, HP1b binding inh 32µM*, JMJD2A Tudor 32µM* and BAZ2B inh 2%.
`CC(=O)c1ccc(-n2c(CCC(=O)O)ccc2-c2ccccc2)cc1` gave GLS inh 1%, HP1b binding inh 7%, JMJD2A Tudor -7%, BAZ2B inh -20% and G9a block -14%[2.33 µM].

Bioassay records (PubChem BioAssay)
